USP1 inh: Inhibitors of USP1/UAF1: Primary Screen. Ubiquitin carboxyl-terminal hydrolase 1 (Homo sapiens), O94782. recombinant USP1/UAF1, Ub-Rhodamine cleavage fluorescence. Potency, µM (top dose mostly 57.1 µM), inactives show at the top dose activity change, negative = inhibition, hits mostly inhibitors. 0.23% of 390,000 active. AID 743255, 2014; also: % is scaled to controls: 0 for no effect and ±100 for the full control effect; nearly all actives have a fitted effect of over 60% in size
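Step one: compound is pinned into 1nM USP1/UAF1 in HEPES pH 7.8 buffer with TCEP. Step two: 15 min room-temperature incubation. Step three: Ub-Rho (150nM final) starts cleavage, tracked by fluorescence over six one-minute reads.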
EPAC2 antag: qHTS for Antagonist of cAMP-regulated guanine nucleotide exchange factor 2 (EPAC2): primary screen; Potency, µM (highest dose often 114 µM), for the others: at the highest dose activity, negative = inhibition, usual class: inhibitors; EPAC2 GEF exchange of Rap1B-BODIPY-GDP, fluorescence; Rap guanine nucleotide exchange factor 4 (Homo sapiens), Q8WZA2; 0.18% of 360,000 active; also: % is scaled to controls: 0 for no effect and ±100 for the full control effect; nearly all actives have a fitted effect of over 45% in size
Target sequence (Q8WZA2 whole entry, looked up): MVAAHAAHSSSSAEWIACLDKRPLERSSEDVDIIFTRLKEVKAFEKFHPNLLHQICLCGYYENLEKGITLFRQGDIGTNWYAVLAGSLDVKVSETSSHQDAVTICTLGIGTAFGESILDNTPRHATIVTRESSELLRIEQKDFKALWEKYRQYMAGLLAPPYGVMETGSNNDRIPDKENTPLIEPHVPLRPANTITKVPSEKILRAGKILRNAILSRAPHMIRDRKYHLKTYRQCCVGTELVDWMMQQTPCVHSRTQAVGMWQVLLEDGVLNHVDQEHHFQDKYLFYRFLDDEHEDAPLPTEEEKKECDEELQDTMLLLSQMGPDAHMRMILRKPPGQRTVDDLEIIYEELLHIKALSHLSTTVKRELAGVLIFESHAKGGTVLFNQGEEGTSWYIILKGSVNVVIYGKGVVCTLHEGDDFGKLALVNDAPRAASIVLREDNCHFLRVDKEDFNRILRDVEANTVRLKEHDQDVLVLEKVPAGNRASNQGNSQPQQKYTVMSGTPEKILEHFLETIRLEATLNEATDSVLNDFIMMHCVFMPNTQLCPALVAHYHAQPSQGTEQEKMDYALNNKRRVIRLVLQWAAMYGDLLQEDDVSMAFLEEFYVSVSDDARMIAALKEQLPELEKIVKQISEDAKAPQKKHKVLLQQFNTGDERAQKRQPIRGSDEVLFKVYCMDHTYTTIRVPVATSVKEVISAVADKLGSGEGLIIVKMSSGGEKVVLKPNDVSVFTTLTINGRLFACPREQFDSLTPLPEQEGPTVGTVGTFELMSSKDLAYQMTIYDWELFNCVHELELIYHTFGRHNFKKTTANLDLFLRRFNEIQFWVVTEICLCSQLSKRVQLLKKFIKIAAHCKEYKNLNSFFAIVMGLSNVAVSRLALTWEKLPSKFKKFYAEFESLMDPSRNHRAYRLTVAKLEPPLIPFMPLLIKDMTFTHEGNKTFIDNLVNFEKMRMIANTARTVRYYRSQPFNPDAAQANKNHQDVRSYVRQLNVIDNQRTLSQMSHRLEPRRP
EPAC1 antag: qHTS for Antagonist of cAMP-regulated guanine nucleotide exchange factor 3 (EPAC1): primary screen; EPAC1 GEF assay, Rap1b-BODIPY-GDP exchange fluorescence; Potency, µM (doses to about 115 µM), without a hit: at the highest dose activity change, negative = inhibition, most hits filed as inhibitors; 0.14% of 360,000 active;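 also: plate controls were vehicle for no effect and positive control for full effect; nearly all actives have a fitted effect of over 50% in size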
VDR inh: Inhibitors of the vitamin D receptor (VDR): qHTS; Vitamin D3 receptor (Homo sapiens), P11473; VDR-SRC2-3 peptide fluorescence polarization, 2 h; Potency, µM, for inactives: max response, negative = inhibition, actives largely listed as inhibitors; 0.93% of 400,000 active; also: % is scaled to controls: 0 for no effect and ±100 for the full control effect
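Signal is fluorescence polarization, reporting how far test compounds block the interaction of VDR with the SRC2-3 coregulator peptide after a 2 h room-temperature incubation.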
EPAC2 ag: qHTS for Agonist of cAMP-regulated guanine nucleotide exchange factor 4 (EPAC2): primary screen; Rap guanine nucleotide exchange factor 4 (Homo sapiens), Q8WZA2; EPAC2 activation, biochemical qHTS; response scale: 100% = 6.5 mM cAMP response; Potency, µM (top dose mostly 154 µM), inactives show top-dose activation, most hits filed as activators; 0.079% of 360,000 active; AID 720711, 2013; also: nearly all actives have a fitted effect of over 50% in size
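Compounds were added across a concentration range to EPAC2 (100 nM), RAP1B-BODIPY-GDP (250 nM) and GDP (50 uM). After 5 min at room temperature, fluorescence was recorded at 5-min intervals for 30 min.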
EPAC1 agonist: qHTS for Agonist of cAMP-regulated guanine nucleotide exchange factor 3 (EPAC1): primary screen | EPAC1 agonist qHTS, biochemical assay; response scale: 100% = response to 6.5 mM cAMP | Potency, µM (series often up to 154 µM), for the others: at the top dose activation, usual class: activators | 0.073% of 360,000 active | AID 720707, 2013; also: nearly all actives have a fitted effect of over 60% in size
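Normalized to 6.5 mM cAMP, activity reflects EPAC1-catalysed release of BODIPY-GDP from Rap1B, followed kinetically over 30 min at 480 nm excitation, 540 nm emission. Reaction contained 100 nM EPAC1, 250 nM Rap1B-BODIPY-GDP, 50 uM GDP.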
* hit, by the source's call; u = inconclusive; x = not tested or not shown; ! = a repeat was not active. A selection: hits, their analogues and other compounds. The true share with any hit is near 1.2%. Calls follow the shape of the dose curve; as a rule, active = well fitted curve in the direction sought with a large enough effect; inconclusive = small, poorly fitted or top-dose-only effect, or another doubt; inactive = no such curve, though single readings can be large; an effect the other way counts as inactive or inconclusive. Potency is read from the fitted curve at half-maximal effect.

SMILES	USP1 inh	EPAC2 antag	EPAC1 antag	VDR inh	EPAC2 ag	EPAC1 agonist
Oc1cccc(O)c1O	x	x	x	79.4µM*	x	x
O=C(Cc1ccc(Cl)cc1)Nc1cccc(C(=O)Nc2ccccc2C(=O)O)c1	-8.7%	-1.4%	100µM*	-15.8%	2.7%	-11.0%
Cc1cc(C(=O)OCC(=O)Nc2ccc(F)c(F)c2F)c(C)o1	-7.2%	-15.5%	-9.1%	79.4µM*	-8.9%	-9.3%
COC(=O)C1=C[C@@H](C(=O)OC)[C@@H]2C3=C(C(=O)[C@@]2(C)NC(=O)c2ccccc2)[C@H](C)[C@@H]2C(=O)N(Cc4ccccc4)C(=O)[C@@H]2[C@@H]3C1	x	x	x	-19.4%	x	x
CN(C)C1CCc2[nH]c3ccc(NC(=O)c4ccc(F)cc4)cc3c2C1 (stereo unspecified)	x	x	x	6.1%	x	x
Cc1nn(-c2ccccn2)c2c1C(=O)C(Br)CC2 (stereo unspecified)	-10.7%	-8.6%	-17.0%	17.8µM*	3.2%	-2.9%
CC1=C(SCc2ccccc2)C(=O)c2ccccc2C1=O	15.8µM*	u	u	14.1µM*	25.7%	-3.3%
CCCCCCCCCCCCC/C=C/[C@@H](O)C(CO)NC(C)=O (stereo partly specified)	x	x	x	-0.7%	x	x
COc1ccc(C2CC(c3ccccc3)Oc3cc4c(cc32)OCO4)cc1 (stereo unspecified)	x	x	x	-8.8%	x	x
Cc1cc(C(=O)COC(=O)c2ccccc2Br)c(C)n1CC1CCCO1 (stereo unspecified)	-28.8%	-1.8%	-10.3%	22.8%	3.5%	12.2%
C=C(CN(C)C)C(=O)c1ccc2c(c1)OCO2	-14.5%	5.5%	-5.8%	79.4µM*	0.9%	4.5%
CCOC(=O)c1sc(=S)n(-c2cc(F)ccc2F)c1N	-15.2%	-1.0%	6.9%	-2.5%	-15.9%	-10.6%
O=C(CN(CC1CCCO1)C(=O)CCC(=O)Nc1ccccn1)NCC1CCCO1 (stereo unspecified)	-16.3%	2.3%	-4.6%	-17.2%	2.3%	0.1%
Cc1ccc(C2C3CSCC=C3C(C#N)=C(N)C2(C#N)C#N)cc1 (stereo unspecified)	u	u	-1.5%	u	u	18.5%
CCCCC(=O)N(C)c1c(CC)nc2c(OCc3ccc(C(F)(F)F)cc3)cccn12	x	20µM*	-22.6%	x	-0.2%	-14.5%
CCOc1ccc(NC(=O)N2CC=C(c3c[nH]c4ccccc34)CC2)cc1	-13.2%	x	x	13.0%	x	x
COc1cc(CCC(=O)NCc2ccc3c(c2)CCN3C(=O)c2ccc(F)cc2)cc(OC)c1OC	-13.7%	x	x	25.0%	x	x
O=C(CSc1n[nH]c(-c2ccccc2)n1)c1ccc(O)c(O)c1	-3.5%	0.8%	35.5µM*	2.9%	10.1%	-1.5%
CCOC(=O)c1sc(=S)n(-c2ccc(OC)cc2)c1C	-8.4%	-13.2%	-25.7%	-6.0%	2.3%	1.3%
C=CCn1c(N)c(C(=O)Nc2ccc(C)cc2)sc1=S	-8.2%	4.3%	-3.4%	-3.2%	1.1%	-3.8%
CCCCCCCCCCCCCCOc1ccc(C(=O)O)o1	x	x	x	11.2µM*	x	x
Oc1ccc(/C=N/Nc2ncnc3nc[nH]c23)cc1	-26.8%	17.8µM*	-10.6%	-3.5%	-0.2%	0.1%
COc1cccc(C2C(C(=O)Nc3ccc(Cl)cc3)=C(C)Nc3c(C(=O)Nc4ccccc4)cnn32)c1OC (stereo unspecified)	-16.9%	x	x	-0.3%	x	x
O=c1cc(CO)oc(C(Nc2ccccn2)c2ccc(F)cc2)c1O (stereo unspecified)	-7.0%	1.6%	-0.7%	28.2µM*	7.2%	7.3%
Cc1cccc(Cn2c(=O)n(-c3cc(C)cc(C)c3)c(=O)c3oc4ccccc4c32)c1	-22.0%	x	x	8.3%	x	x
SMILES	USP1 inh	EPAC2 antag	EPAC1 antag	VDR inh	EPAC2 ag	EPAC1 agonist
C[C@H](C(=O)OCO/N=[N+](\[O-])N1CCCC1)c1cccc2ccccc12	x	x	x	-23.5%	x	x
COc1ccc(SCC(Cc2ccccc2)N2CCN(CCc3ccccc3)CCC2=O)cc1 (stereo unspecified)	x	x	x	-2.7%	x	x
Cc1cc(C)nc(SSc2nc(C)cc(C)n2)n1	-14.8%	11.2%	2.7%	7.08µM*	0.1%	-0.1%
COc1ccccc1C1CC(c2cccs2)=Nc2ccccc2S1 (stereo unspecified)	-9.2%	-4.5%	-10.1%	-20.1%	13.8%	13.6%
N#Cc1ccccc1OCC(O)CNCCNC(=O)Nc1ccccc1 (stereo unspecified)	x	x	x	10.8%	x	x
N#CC(C#N)=C1C=CC=CN1/C(=C\c1ccco1)C(=O)c1ccc(Cl)cc1	-10.1%	-20.1%	-7.8%	8.91µM*	26.7%	19.5%
CC[C@H]1[C@@H]2C=C[C@@H]3[C@H]4C/C=C\C(=O)NCCC[C@@H]5NC(=O)C(=C5O)C(=O)CC[C@@H]4C[C@@H]3[C@H]2C[C@H]1C	x	x	x	39.8µM*	x	x
CC(=O)OCC(NC(=O)C(COCc1ccccc1)NC(=O)OC(C)(C)C)C1OC(n2ccc(=O)[nH]c2=O)C(OC(C)=O)C1OC(C)=O (stereo unspecified)	x	x	x	0.9%	x	x
Fc1ccccc1C1CC(c2ccco2)=Nc2ccccc2S1 (stereo unspecified)	-19.7%	u	-11.4%	79.4µM*	18.8%	-1.8%
O=C(O)c1ccc(/C=C2\SC(=S)N(Nc3ccccc3)C2=O)cc1	-6.8%	-12.8%	-23.1%	u	4.0%	-2.2%
Cc1cc(C(=O)Nc2sc3c(c2C#N)CCCC3)no1	-12.3%	2.2%	1.6%	-15.8%	-0.9%	1.5%
CCN(CC)c1ccc(NC(=O)c2ccc(=O)[nH]c2)cc1S(=O)(=O)Nc1ccccc1OC	-23.9%	-22.9%	-11.7%	31.6µM*	4.9%	4.3%
COC(=O)C1(C(=O)OC)Cc2conc2[C@H]1c1ccccc1	x	x	x	0.3%	x	x
Cc1ccc(-c2cc(C(=O)Nc3ccc4c(c3)OCCO4)c3ccccc3n2)cc1	u	-13.5%	-5.4%	25.2%	7.94µM*	7.7%
Cc1oc2c(O)c(O)ccc2c(=O)c1-c1ccccc1	u	5.4%	-17.9%	6.2%	12.3%	-2.8%

High-throughput results (PubChem BioAssay)
